Most compounds without a hit are left out; they make up all but 1.3% or so of the library.
Glioma ERSR ind – ER stress response induction in glioma. U87-MG GRP78 promoter luciferase reporter, 16 h. Potency, µM, actives largely listed as activators. 420,000 compounds, 0.02% hits; further: series mostly up to about 76 µM; nearly all actives have a fitted effect of over 35% in size
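Stably transfected U87-MG glioma cells carrying a GRP78-based luciferase sensor; 16 h compound incubation. Luminescence end-point read 10 min after Bright-Glo addition at room temperature.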
Pin1 inhibitor – inhibitors of human Pin1 | AID 504891 | Pin1 FP peptide displacement, HiFluor488, 10 min | 390,000 compounds, 0.009% hits | Q13526 | Potency, µM (series often up to 115 µM), most hits filed as inhibitors; active means well fitted inhibition curve with a large enough effect in the polarisation, with a control signal flat, not every such curve was filed as active; inconclusive means small, poorly fitted or top-dose-only effect, or effect the other way, or a change in a side signal; inactive means no such curve, though single readings can be large or run the other way; the % refers to the polarisation
PGK inhibitor – blocks T. brucei phosphoglycerate kinase | P07378 | PGK/GAPDH coupled, Kinase-Glo luminescence, 60 min | Potency, µM (top dose mostly 57.5 µM), usual class: inhibitors | 380,000 compounds, 0.043% hits | AID 602233; further: nearly all actives have a fitted effect of over 60% in size
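Recombinant glycosomal PGK reaction used 1,3-bisphosphoglycerate generated in-well by GAPDH (100nM final) in 100mM TEA pH 7.6, 5mM MgCl2, 0.01% Tween-20. After 60 minutes at room temperature, ATP was read by Kinase-Glo Plus luminescence end-point.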
WRN helicase inh – WRN helicase (human) inhibition. Q14191. WRN helicase unwinding, fluorescent forked duplex, kinetic. Potency, µM (titrated, usually from 114 µM), actives largely listed as inhibitors. 360,000 compounds, 0.46% hits. AID 651768; further: nearly all actives have a fitted effect of over 55% in size
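Primary qHTS, 1536-well format. 20 nM WRN + compound, 15 min RT; start with 100 nM forked fluorophore/quencher duplex, 2 mM ATP (final); kinetic read ex 525/em 598 nm.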
PI5P4K alpha inh – blocks human PI5P4K alpha kinase activity; PI5P4Kalpha enzyme, ADP-Glo luminescence, 60 min; stronger effect = lower value; max response, %; 330,000 compounds, 1.2% hits; active means max response of -50% or lower; inconclusive means between -30% and -50%; inactive means -30% or higher; further: value at the top dose of about 77 µM
Target sequence (P48426 whole entry, looked up): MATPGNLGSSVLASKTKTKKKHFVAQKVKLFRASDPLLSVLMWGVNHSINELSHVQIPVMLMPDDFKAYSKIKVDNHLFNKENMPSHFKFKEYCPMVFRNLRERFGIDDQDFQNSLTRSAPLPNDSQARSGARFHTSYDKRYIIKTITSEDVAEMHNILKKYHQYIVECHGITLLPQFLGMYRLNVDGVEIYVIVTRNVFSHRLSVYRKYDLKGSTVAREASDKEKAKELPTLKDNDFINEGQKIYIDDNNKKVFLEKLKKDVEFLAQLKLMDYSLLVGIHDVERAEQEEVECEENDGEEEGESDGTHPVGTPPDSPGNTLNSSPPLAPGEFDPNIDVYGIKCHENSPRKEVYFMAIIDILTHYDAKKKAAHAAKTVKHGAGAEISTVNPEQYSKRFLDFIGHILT
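Enzyme plus substrate dispensed, test compounds pinned in, then ATP (5 microM final) added. After 60 min at RT, ADP-Glo reagent 1 for 45 min and reagent 2 for 30 min preceded luminescence imaging.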
FEN1 inhibitor – human FEN1 inhibition | P39748 | Recombinant FEN1 flap cleavage, fluorescence, 15 min | Potency, µM (titrated, usually from 114 µM), most hits filed as inhibitors | 390,000 compounds, 0.35% hits | AID 588795; further: nearly all actives have a fitted effect of over 65% in size
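In this screen, 50 nM flap DNA substrate was added to 10 nM FEN1 pretreated with compound for 15 min at room temperature; cleavage was followed with reads at 0 and 15 min, and Hill fitting gave concentration–response parameters.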
ADP-Glo counter – ADP-Glo luciferase interference, PI5P4K counter-screen; shares compounds with PI5P4K alpha inh; ADP-Glo detection counter-screen, luciferase luminescence, no enzyme; Potency, µM (highest dose often 76.9 µM), most hits filed as inhibitors; 1,100 tested, under 10 active; AID 743285
A number is an active result; - = inactive; ? = inconclusive; . = not tested or not shown. Unless noted, the call rests on the fitted dose curve; in most records, active means well fitted curve in the direction sought with a large enough effect; inconclusive means small, poorly fitted or top-dose-only effect, or another doubt; inactive means no such curve, though single readings can be large; an effect the other way counts as inactive or inconclusive.

SMILES	Glioma ERSR ind	Pin1 inhibitor	PGK inhibitor	WRN helicase inh	PI5P4K alpha inh	FEN1 inhibitor	ADP-Glo counter
CC(C)(NC(=O)c1ccccc1)c1nc2ccccc2s1	-	-	-	-	-81.6	-	-
COc1ccccc1CNC(=O)CSc1ccsc1[N+](=O)[O-]	-	-	-	-	?	-	.
N.N.N.N.N.N.N.N.N.N.N.N.N.N.O.O.[Ru+4].[Ru+5].[Ru+5]	-	.	.	.	.	.	.
CCOC(=O)CSc1nc2ccc(NC(=O)CSc3nnnn3Cc3ccccc3)cc2s1	-	-	-	-	-	-	-
Cc1cccc(CNC(=O)c2c3n(c(C)cc2=O)-c2ccccc2SC(c2ccsc2)C3)n1 (stereo not given)	-	.	.	.	.	.	.
COC(=O)[C@]12CCC(C)(C)C[C@@H]1[C@@H]1C(=O)C=C3[C@@]4(C)C=C(C#N)C(=O)C(C)(C)[C@@H]4CC[C@@]3(C)[C@]1(C)CC2	-	.	.	.	.	.	.
COc1cc(/C=N/NC(=O)CSc2cc(C)c(Br)cc2C)ccc1O	-	-	-	-	-	-	.
Cc1ccc(CNc2nc(NCc3ccccc3)nc3ccsc23)c(C)c1	-	.	.	-	.	.	-
CCNC(=O)c1cc(NC(=O)COC)cc2nc(-c3ccncc3)n(C)c12	-	.	.	.	.	.	.
COc1cc(C2C(C#N)=C(N)Oc3n[nH]c(-c4cccnc4)c32)ccc1OCC(N)=O (stereo not given)	-	-	-	-	-	-	.
CCOc1ccccc1/C=C\c1nc(O)c([N+](=O)[O-])c(=O)[nH]1	-	?	-	-	?	-	.
O=C(NCc1ccco1)c1ccc([N+](=O)[O-])o1	?	-	-	?	-63.5	-	-
CCOC(=O)c1c(NS(=O)(=O)c2ccc(Br)cc2)sc2c1CCC2	-	?	-	?	-55.4	-	-
CC(=O)c1ccc(NC(=O)c2cnn3ccccc23)cc1	-	-	-	-	-76.1	-	-
CCOC(=O)C1(C)CCCN(C(=O)c2ccccc2C(F)(F)F)C1 (stereo not given)	-	.	.	-	-79.4	.	-
Nc1nc(N)c2cc(Sc3ccc4ccccc4c3)ccc2n1	-	-	-	-	-50.9	-	-
O=[N+]([O-])c1ccc(Oc2ccc(N=C=S)cc2)cc1	-	.	.	.	.	.	.
O=C(Nc1ccc2c(c1)OCO2)c1n[nH]c(=O)c2ccccc12	-	?	-	-	-56.9	-	-

Screening results deposited in PubChem BioAssay by National Center for Advancing Translational Sciences (NCATS).
